“And” between values parts separate entries of the source, which are not always exact repeats. Equal values may be shown once. This is part of a sample that, as a whole, favours compounds with a hit. Of some 79,000 tested, about 15% had one in any assay. Where a structure was tested more than once in an assay, its records may differ in their call. The source made the active and inactive calls. Rule as the data show it: active = growth inhibition above about 70%; inactive = the rest.

The first assay can be described thus: NCI Yeast Anticancer Drug Screen. Data for the mec2-1 strain (AID 157). As to conditions: S. cerevisiae mec2-1 strain, at 50.0 µM (retest, dose inferred, filed as 5.0), stronger effect = higher value. An outline of the steps: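 Yeast mec2-1 mutant treated with compound. Readout: growth inhibition vs vehicle controls.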
Consider `CNC(=O)OCc1c(COC(=O)NC)c(C)n(-c2ccc(Cl)c(Cl)c2)c1C`, for which the growth inhibition is 98% (active).

With `COc1ccc2nc(N/N=C/c3sccc3C)cc(C)c2c1`, the growth inhibition is 56% (inactive).

Take `CCCCCCCCCCCC[N+](C)(C)Cc1ccccc1` (tested in a mixture with another compound): the growth inhibition is 100% (active).

Consider `CC(C)c1ccc(O)c(=O)cc1`, for which the growth inhibition is 50% (inactive) and 57% (inactive) and 7% (inactive).

On to `O=C(O)/C=C\C(=O)NNc1ccc(Br)cc1`, for which the growth inhibition is 99% (active).

On to `S=c1[nH]nc(Cc2ccccc2)c(=S)[nH]1`, for which the growth inhibition is 75% (active).

For the compound `CCN(CC)CCSc1c2ccccc2nc2cc(NCC(=O)Nc3ccccc3-c3ccccc3NC(=O)CNc3ccc4c(SCCN(CC)CC)c5ccccc5nc4c3)ccc12`, the growth inhibition is 98% (active).

Regarding `Cc1ccc(N(C=O)c2c([N+](=O)[O-])cc([N+](=O)[O-])c3c2=[N+]([O-])CN=3)cc1`, the growth inhibition was 91% (active).

In the case of `Nc1ccccc1SSc1ccccc1N`, the growth inhibition is 99% (active) and 0% (inactive).

Consider `COc1ccc(C(=O)OCCc2ccccc2)cc1`, for which the growth inhibition is -14% (inactive).

In the case of `COc1ccc(C(=O)NCCN(C)C)c2nc3ccccc3cc12`, the growth inhibition was 59% (inactive).

Consider `NCC(O)CSCc1ccc(Cl)cc1` (stereo unspecified), for which the growth inhibition was 5% (inactive).

`O=c1[nH]c(=O)n(CCCO)cc1F`: the growth inhibition is 20% (inactive).

In the case of `CCCCCCCCCCCC[N+](C)(C)C`, the growth inhibition was 99% (active) and 98% (active) and 100% (active).

Regarding `COc1ccc(/C(=N/O)c2ccccc2C2=Nc3ccccc3C(NCc3ccccc3)O2)cc1C` (stereo unspecified), the growth inhibition is 62% (inactive).

As to `CCCC(=O)OC(OC(=O)CCC)c1ccc([N+](=O)[O-])o1`, the growth inhibition was 8% (inactive).

In the case of `O=C(/C(=C/c1ccccc1)CBr)c1ccccc1`, the growth inhibition was 98% (active).

With `O=C(Cc1ccccc1F)NC1=C(Cl)C(=O)c2ccccc2C1=O`, the growth inhibition is 50% (inactive).

As for `Cc1cccc(N2CCN(C(=O)/C(=C/c3ccccc3)NC(=O)c3ccccc3)CC2)c1`, the growth inhibition was -26% (inactive).

With `OCC(O)C(O)C(O)C(O)c1nc2ccccc2[nH]1` (stereo unspecified), the growth inhibition was -30% (inactive).

In the case of `c1cc(Nc2ccc3c(c2)OCO3)c2cc(C3CCCCC3)ccc2n1`, the growth inhibition is 23% (inactive).

`Cc1ccc2nc(N/N=C/c3ccc(C)s3)cc(C)c2c1`: the growth inhibition is 99% (active).

In the case of `COc1cc(NCCCCCNC(C)C)c2ncccc2c1Cl`, the growth inhibition is 13% (inactive).

`COc1cccc2c1C(=O)c1c(O)c3c(c(O)c1C2=O)CC(O)(C(=O)CO)CC3OC1CC(N)C(O)C(C)O1` (stereo unspecified): the growth inhibition is 8% (inactive) and 10% (inactive) and 58% (inactive).

Consider `COc1ccc2cc(CN3CCC(C4CCN(Cc5ccc6cc(OC)ccc6c5)CC4)CC3)ccc2c1`, for which the growth inhibition was 22% (inactive).

Regarding `CC(=O)O/N=C/c1c2ccccc2cc2ccccc12`, the growth inhibition is 18% (inactive).

As for `CC[C@@]1(OC(=O)CN(C)C)C(=O)OCc2c1cc1n(c2=O)Cc2cc3ccccc3nc2-1`, the growth inhibition was 96% (active).

Turning to `CC1(C)CC(=O)C(C(CC(c2ccccc2)c2cc3c(cc2O)OCO3)C2=C(O)CC(C)(C)CC2=O)=C(O)C1` (stereo unspecified), the growth inhibition was 97% (active).

For `CCCCCCC(CCl)c1sc(-c2csc(CCNC(=O)OC(C)(C)C)n2)nc1C(=O)OC` (stereo unspecified), the growth inhibition was 39% (inactive).

On to `CCOC(=O)C1=C(C)NC(C)=C(C(=O)OCC)C1c1cccc([N+](=O)[O-])c1`, for which the growth inhibition was 76% (active).

`COc1nc(N)c(N=CC(OC(C)=O)C(OC(C)=O)C(COC(C)=O)OC(C)=O)c(=O)n1C` (stereo unspecified): the growth inhibition was 3% (inactive) and 1% (inactive) and 5% (inactive).

With `Cc1ccc2c(/C=C/c3ccc(N(C)C)cc3)ccnc2c1C`, the growth inhibition is 21% (inactive).

Take `Cc1cc(SC#N)ccc1O`: the growth inhibition was 83% (active) and 90% (active) and 62% (inactive).

In the case of `O=C1C(Br)=CC(Br)(Br)C=C1Br`, the growth inhibition was 97% (active).

Staying with this assay, now noted: S. cerevisiae mec2-1 strain, at 50.0 µM, stronger effect = higher value.
On to `CNC(=O)OCc1c(COC(=O)NC)c(C)n(-c2ccc(Cl)c(Cl)c2)c1C`, for which the growth inhibition is 90.8% (active).

Turning to `COc1ccc2nc(N/N=C/c3sccc3C)cc(C)c2c1`, the growth inhibition is 87.5% (active).

On to `CCCCCCCCCCCC[N+](C)(C)Cc1ccccc1` (tested in a mixture with another compound), for which the growth inhibition is 99.7% (active) and 99.8% (active) and 86.8% (active).

Take `CC(C)c1ccc(O)c(=O)cc1`: the growth inhibition is 93.8% (active) and 94.7% (active) and 94.6% (active).

For the compound `O=C(O)/C=C\C(=O)NNc1ccc(Br)cc1`, the growth inhibition is 98.2% (active).

On to `S=c1[nH]nc(Cc2ccccc2)c(=S)[nH]1`, for which the growth inhibition is 64.2% (inactive).

`CCN(CC)CCSc1c2ccccc2nc2cc(NCC(=O)Nc3ccccc3-c3ccccc3NC(=O)CNc3ccc4c(SCCN(CC)CC)c5ccccc5nc4c3)ccc12`: the growth inhibition is 89.5% (active).

Turning to `Cc1ccc(N(C=O)c2c([N+](=O)[O-])cc([N+](=O)[O-])c3c2=[N+]([O-])CN=3)cc1`, the growth inhibition was 27.6% (inactive).

As for `Nc1ccccc1SSc1ccccc1N`, the growth inhibition is 99.5% (active) and 99.1% (active).

On to `COc1ccc(C(=O)OCCc2ccccc2)cc1`, for which the growth inhibition is 1.85% (inactive).

Consider `COc1ccc(C(=O)NCCN(C)C)c2nc3ccccc3cc12`, for which the growth inhibition is 71.2% (active).

In the case of `NCC(O)CSCc1ccc(Cl)cc1` (stereo unspecified), the growth inhibition is 25.1% (inactive).

Take `O=c1[nH]c(=O)n(CCCO)cc1F`: the growth inhibition is -38.6% (inactive).

In the case of `CCCCCCCCCCCC[N+](C)(C)C`, the growth inhibition is 53.3% (inactive) and 89.5% (active) and 92.2% (active).

As for `COc1ccc(/C(=N/O)c2ccccc2C2=Nc3ccccc3C(NCc3ccccc3)O2)cc1C` (stereo unspecified), the growth inhibition is 92.6% (active).

As for `CCCC(=O)OC(OC(=O)CCC)c1ccc([N+](=O)[O-])o1`, the growth inhibition was -1.45% (inactive).

Regarding `O=C(/C(=C/c1ccccc1)CBr)c1ccccc1`, the growth inhibition is 80.5% (active) and 61.1% (inactive).

On to `O=C(Cc1ccccc1F)NC1=C(Cl)C(=O)c2ccccc2C1=O`, for which the growth inhibition is -14.2% (inactive).

`Cc1cccc(N2CCN(C(=O)/C(=C/c3ccccc3)NC(=O)c3ccccc3)CC2)c1`: the growth inhibition is 2.95% (inactive).

With `OCC(O)C(O)C(O)C(O)c1nc2ccccc2[nH]1` (stereo unspecified), the growth inhibition was 0.75% (inactive) [middle of 5 runs].

With `c1cc(Nc2ccc3c(c2)OCO3)c2cc(C3CCCCC3)ccc2n1`, the growth inhibition is 99.5% (active).

Regarding `Cc1ccc2nc(N/N=C/c3ccc(C)s3)cc(C)c2c1`, the growth inhibition is 92.7% (active).

For the compound `COc1cc(NCCCCCNC(C)C)c2ncccc2c1Cl`, the growth inhibition is 6.65% (inactive).

With `COc1ccc2cc(CN3CCC(C4CCN(Cc5ccc6cc(OC)ccc6c5)CC4)CC3)ccc2c1`, the growth inhibition was 75.7% (active).

`CC(=O)O/N=C/c1c2ccccc2cc2ccccc12`: the growth inhibition is 8.65% (inactive).

On to `CC[C@@]1(OC(=O)CN(C)C)C(=O)OCc2c1cc1n(c2=O)Cc2cc3ccccc3nc2-1`, for which the growth inhibition is 99% (active).

With `CC1(C)CC(=O)C(C(CC(c2ccccc2)c2cc3c(cc2O)OCO3)C2=C(O)CC(C)(C)CC2=O)=C(O)C1` (stereo unspecified), the growth inhibition is 93.5% (active).

In the case of `CCCCCCC(CCl)c1sc(-c2csc(CCNC(=O)OC(C)(C)C)n2)nc1C(=O)OC` (stereo unspecified), the growth inhibition was 30.1% (inactive).

Turning to `CCOC(=O)C1=C(C)NC(C)=C(C(=O)OCC)C1c1cccc([N+](=O)[O-])c1`, the growth inhibition is 37.1% (inactive).

With `Cc1ccc2c(/C=C/c3ccc(N(C)C)cc3)ccnc2c1C`, the growth inhibition was 84.8% (active).

Consider `Cc1cc(SC#N)ccc1O`, for which the growth inhibition is 90% (active) and 87.1% (active).

Turning to `O=C1C(Br)=CC(Br)(Br)C=C1Br`, the growth inhibition is 93.5% (active).

Source of the values: PubChem BioAssay (NCI).
